The list is not random: actives were taken first. Their share in the collection is about 2.5%.
NSD2 HMT inh – inhibitors of human histone methyltransferase NSD2; O96028; NSD2 peptide methylation, AlphaScreen, 120 min; inhibition, % at 12.5 µM; actives 0.54% (n = 310,000); in the data active = inhibition above about 50%
CASP6 VEID inh – caspase-6 (human) enzyme inhibition. inhibition, % at 12.5 µM. actives 0.53% (n = 350,000). purified caspase-6, Z-VEID-R110 cleavage fluorescence. AID 686996;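 active = mean inhibition across replicates at least about 35%, with every replicate also reaching that limit, limit read from the data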
rRNA inh HTS – selective bacterial rRNA inhibition in E. coli; GFP signal change (wild-type ribosome), % (no concentration beside the values); actives 1.6% (n = 350,000); E. coli WT GFP vs humanized-ribosome RFP mutants, fluorescence, 24 h; active compounds read low; DMSO median 0, no signal -100;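 active = significant combined selectivity score with lowered wild-type GFP, culture density cut under 30%, mutant RFP and density less affected; inactive = any of these conditions unmet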
RAD52 anneal inh – RAD52 (human) annealing inhibition | P43351 | actives 0.46% (n = 360,000) | recombinant RAD52 DNA annealing, FRET fluorescence | inhibition, % at 18.7 µM | AID 651710;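 active = every replicate showing at least 50% inhibition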
MLL AF4-AF9 inh – inhibitors of human MLL-AF4/AF9 interaction. AlphaScreen, biotin-AF4 peptide binding to FLAG-AF9. AID 651704. P42568. actives 0.47% (n = 350,000). inhibition, % at 10 µM;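 active = every replicate reaching a set inhibition limit, whatever the replicate mean, cut at about 25% in these data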
Target sequence (P42568 whole entry, looked up): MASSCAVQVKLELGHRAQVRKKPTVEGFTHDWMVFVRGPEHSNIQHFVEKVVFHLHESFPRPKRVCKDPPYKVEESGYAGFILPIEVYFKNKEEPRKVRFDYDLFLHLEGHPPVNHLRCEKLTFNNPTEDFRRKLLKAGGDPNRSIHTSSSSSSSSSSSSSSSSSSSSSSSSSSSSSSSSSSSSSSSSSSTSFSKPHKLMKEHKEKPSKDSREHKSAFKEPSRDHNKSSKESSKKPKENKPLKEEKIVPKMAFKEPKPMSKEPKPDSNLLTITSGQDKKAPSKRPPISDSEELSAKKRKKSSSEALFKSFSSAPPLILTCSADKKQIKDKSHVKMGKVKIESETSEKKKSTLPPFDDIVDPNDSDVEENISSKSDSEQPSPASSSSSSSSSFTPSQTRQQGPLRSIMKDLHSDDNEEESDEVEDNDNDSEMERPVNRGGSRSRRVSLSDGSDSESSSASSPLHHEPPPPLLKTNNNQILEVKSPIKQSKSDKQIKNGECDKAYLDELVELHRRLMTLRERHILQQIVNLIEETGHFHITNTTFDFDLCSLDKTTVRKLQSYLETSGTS
Large screens that a line does not name were inactive.

COc1ccc(NC(=O)c2cc3ccccc3cc2OC)cc1	none
CC(C)NC(=O)N(C)C[C@H]1OCCCC[C@H](C)Oc2ccc(NC(=O)Nc3ccc(F)cc3)cc2C(=O)N([C@H](C)CO)C[C@@H]1C	none (no result: NSD2 HMT inh)
Cc1ccc(-c2nn3c(C)nnc3s2)cc1NC(=O)c1cccs1	none (no result: CASP6 VEID inh, rRNA inh HTS, RAD52 anneal inh, MLL AF4-AF9 inh)
CN1C(=O)CCS(=O)(=O)C1c1ccc(Cl)c(Cl)c1 (centres undefined)	CASP6 VEID inh 57
S=c1[nH]c2ccccc2n1CCOc1ccccc1	none
Cc1nc2nc(-c3ccc(F)cc3)cn2nc1C	none
CC(C)C#Cc1ccc([C@H]2[C@@H](CO)N3C(=O)CN(C(=O)NC4CCCCC4)C[C@@H]23)cc1	RAD52 anneal inh 57.6 (no result: NSD2 HMT inh)
COc1cccc(CNC(=O)CN2c3cccc4cccc(c34)S2(=O)=O)c1	rRNA inh HTS -37
NS(=O)(=O)c1ccc(CCNC(=O)CCS(=O)(=O)c2ccc(Br)cc2)cc1	CASP6 VEID inh 79
COc1ccc(C[C@H]2CCn3cc(nn3)COC[C@@H](Cc3ccccc3)NC2=O)cc1	none (no result: NSD2 HMT inh, CASP6 VEID inh, RAD52 anneal inh, MLL AF4-AF9 inh)
CN(C)CC#Cc1ccc([C@H]2[C@@H](CO)N3CCCCN(C(=O)CN(C)C)C[C@H]23)cc1	RAD52 anneal inh 87 (no result: NSD2 HMT inh)
COc1ccc2nc(-n3c(O)c(C4=c5ccccc5=NC4=O)[nH]c3=S)sc2c1	rRNA inh HTS -44.5
C#CCOCCOCCOCCNc1nc(N2CCN(C(=O)[C@H](CCC(=O)O)n3cc([C@@H](N)[C@H](C)CC)nn3)CC2)nc(N2CCN(C(=O)[C@H](CCCCN)n3cc([C@@H](N)CC(N)=O)nn3)CC2)n1	none (no result: NSD2 HMT inh)
O=C(Oc1c(-c2ccccc2)c(=O)n2c3c(cccc13)CC2)c1ccccc1	rRNA inh HTS -28
CCOc1ccccc1OCCC(=O)NNC(=O)Cn1nc(C)cc1C	CASP6 VEID inh 46
COc1ccc(S(=O)(=O)N(C)C[C@H]2OCCCC[C@H](C)Oc3ccc(NS(C)(=O)=O)cc3C(=O)N([C@@H](C)CO)C[C@@H]2C)cc1	none (no result: NSD2 HMT inh)
N=C1SCC(=O)N1c1ncc(Cc2ccc(F)cc2)s1	rRNA inh HTS -47.5 (no result: NSD2 HMT inh)
CCCNC(=O)N1CCC2(CC1)CN(C(C)=O)[C@H](CO)c1c2c2ccc(OC)cc2n1C	none (no result: NSD2 HMT inh, CASP6 VEID inh, RAD52 anneal inh)
Cc1ccc(-n2ncc3c(SCc4ccccn4)ncnc32)c(C)c1	rRNA inh HTS -16 (no result: CASP6 VEID inh)
COc1ccccc1CN(C)CC(=O)Nc1ccc(Cl)cc1F	none (no result: CASP6 VEID inh)
C[C@@H]1CN([C@H](C)CO)C(=O)c2cc(NS(=O)(=O)c3ccc(F)cc3)ccc2O[C@H]1CN(C)CC1CCCCC1	none (no result: NSD2 HMT inh)
Cc1cc2nc(/N=C(\N)NC(=O)C(C)C)nc(C)c2cc1C	none (no result: rRNA inh HTS)
O=C(O)c1ccccc1NS(=O)(=O)c1ccc(NNC(=S)Nc2ccc(OC(F)F)cc2)c([N+](=O)[O-])c1	NSD2 HMT inh 110, MLL AF4-AF9 inh 27
COC(=O)[C@@H]1[C@@H](CO)[C@@H]2Cn3c(ccc(-c4ccccc4)c3=O)[C@@H]2N1S(C)(=O)=O	none (no result: NSD2 HMT inh)
O=C(CSc1nnc(Nc2ccccc2)s1)Nc1ccc(S(=O)(=O)N2CCOCC2)cc1	none (no result: CASP6 VEID inh, rRNA inh HTS, RAD52 anneal inh, MLL AF4-AF9 inh)
O=[N+]([O-])c1ccc(N=Nc2ccc(O)cc2O)cc1	none (no result: CASP6 VEID inh, rRNA inh HTS, RAD52 anneal inh, MLL AF4-AF9 inh)
COc1cccc(NC(=O)CN(C)CC(=O)Nc2ccccc2-c2ccccc2)c1	rRNA inh HTS -24
O=C(Nc1ccc2c(c1)OCO2)N[C@@H]1CC[C@@H](CCNC(=O)C2CCCC2)O[C@@H]1CO	none (no result: NSD2 HMT inh)
C[C@H]1CN([C@@H](C)CO)C(=O)Cc2cc(NC(=O)c3ccncc3)ccc2O[C@@H]1CN(C)CC1CC1	none (no result: NSD2 HMT inh)
Cc1cc(C)nc(NC(=O)/C=C/c2cccs2)c1	rRNA inh HTS -27
CSc1ccc(/C=C/c2ccc3cccc(O)c3n2)cc1	rRNA inh HTS -30.2
COc1ccc(NC(=O)Nc2ccc3c(c2)CC(=O)N([C@@H](C)CO)C[C@H](C)[C@H](CN(C)Cc2ccc(Oc4ccccc4)cc2)O3)cc1	none (no result: NSD2 HMT inh)
Cc1cc(C)n(CCC(=O)N/N=C/c2ccc(Br)c([N+](=O)[O-])c2)n1	rRNA inh HTS -15
O=[N+]([O-])c1ccccc1S(=O)(=O)Nc1nc2ccccc2s1	CASP6 VEID inh 44
CCOc1cc2c(cc1OCC)CN(C(=O)c1cccc(S(=O)(=O)N3CCCC3)c1)CC2	rRNA inh HTS -19.1
Cc1cccc(/C=C(\C(=O)O)c2ccc(S(=O)(=O)N3CCCC3)s2)c1	CASP6 VEID inh 51.6
COc1ccccc1CCC(=O)Nc1ccc2c(c1)CN(CCCn1cccn1)CC2	CASP6 VEID inh 99
COC(=O)Cc1c[nH]c2cccc(OCC(O)CN(Cc3ccc([N+](=O)[O-])cc3)C(C)(C)C)c12 (centres undefined)	none (no result: MLL AF4-AF9 inh)
COc1ccc2[nH]cc(CCNC(=O)C3CC(=O)N(c4ccc(Cl)cc4)C3)c2c1 (centres undefined)	rRNA inh HTS -23.8
Cc1ccc(NC(=S)N2CCC(NC(=O)c3ccccc3)CC2)cc1	none
Cc1cc(C)cc(NC(=O)Cc2ccc(S(=O)(=O)N3CCCC3)s2)c1	CASP6 VEID inh 51.1
COc1ccc(CN(C)C(=O)c2ccc(OCC(=O)Nc3cccc(C(F)(F)F)c3)c(OC)c2)c(OC)c1	CASP6 VEID inh 56.7
O=C(C[C@H]1CC[C@H](NC(=O)Cc2cccnc2)[C@@H](CO)O1)Nc1ccccc1	none (no result: NSD2 HMT inh)
CN(C)c1ccc2c(c1)[C@@H]1C[C@@H](CC(=O)NCc3ccncc3)O[C@@H](CO)[C@@H]1O2	none (no result: NSD2 HMT inh)
O=C(/C=C/c1ccc([N+](=O)[O-])cc1)NC1CC2CCC1C2 (centres undefined)	rRNA inh HTS -28.4
Cc1ccccc1-n1c(C)cc(/C=C2/C(=N)N3C(c4ccccc4)=CSC3=NC2=O)c1C	none
O=C(/C=C/c1ccccc1[N+](=O)[O-])N1CCN(c2ccc(F)cc2)CC1	rRNA inh HTS -30.1
CCC(=O)c1ccc(OCCn2cncn2)cc1	none (no result: CASP6 VEID inh, rRNA inh HTS, RAD52 anneal inh, MLL AF4-AF9 inh)
O=C(O)c1ccc2c(c1)N(Cc1ccc(F)cc1)C(=O)c1ccccc1S2	rRNA inh HTS -20
COc1ccc(S(=O)(=O)NCCSc2ccc(Cl)cc2)cc1OC	rRNA inh HTS -38 (no result: NSD2 HMT inh)
C[C@H](O)[C@@H]1C(=O)N2CCc3c([nH]c4ccccc34)[C@@H]2C[C@@H]1N(C)C(=O)Nc1cccc2ccccc12	CASP6 VEID inh 82 (no result: NSD2 HMT inh)
COc1ccc2c3c([nH]c2c1)[C@H](CO)N(C(C)=O)CC31CN(C(=O)c2cccc(F)c2)C1	none (no result: NSD2 HMT inh, CASP6 VEID inh, RAD52 anneal inh)
Cc1ccc(C(=O)NC(=C(Cl)Cl)S(=O)(=O)c2ccc(Cl)cc2)cc1	rRNA inh HTS -24
O=C(C[C@@H]1CC[C@@H](NS(=O)(=O)c2ccccc2)[C@@H](CO)O1)N1CCN(c2ccccc2)CC1	none (no result: NSD2 HMT inh)
COc1ccc(CNC(=O)CCS(=O)(=O)c2ccc(Br)cc2)cc1	CASP6 VEID inh 57
O=C(CSc1nc2ccccc2c(=O)[nH]1)c1ccc(O)c(O)c1	CASP6 VEID inh 70 (no result: NSD2 HMT inh)
O=C(NCC[C@@H]1CC[C@@H](NS(=O)(=O)c2cccc(F)c2)[C@@H](CO)O1)c1cnccn1	none (no result: NSD2 HMT inh)
O=C(Nc1ccccc1)c1ccccc1NC(=O)c1ccccc1[N+](=O)[O-]	none

Source: PubChem BioAssay
